About 14,000 (4.5%) of roughly 310,000 compounds showed an effect of 50% or more. Effects have a minus sign here. The full list was thinned out, with strong results kept by preference.
These compounds were tested against human ether-à-go-go-related gene (hERG) potassium channel (human, UniProt Q12809) (assay: primary screen, population patch clamp on CHO cells stably expressing hERG; higher = less effect of the substance).
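Also: peak tail current of the secondary pulse compared with the same well before compound.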

Sequence of human ether-à-go-go-related gene (hERG) potassium channel (Q12809 whole entry, looked up): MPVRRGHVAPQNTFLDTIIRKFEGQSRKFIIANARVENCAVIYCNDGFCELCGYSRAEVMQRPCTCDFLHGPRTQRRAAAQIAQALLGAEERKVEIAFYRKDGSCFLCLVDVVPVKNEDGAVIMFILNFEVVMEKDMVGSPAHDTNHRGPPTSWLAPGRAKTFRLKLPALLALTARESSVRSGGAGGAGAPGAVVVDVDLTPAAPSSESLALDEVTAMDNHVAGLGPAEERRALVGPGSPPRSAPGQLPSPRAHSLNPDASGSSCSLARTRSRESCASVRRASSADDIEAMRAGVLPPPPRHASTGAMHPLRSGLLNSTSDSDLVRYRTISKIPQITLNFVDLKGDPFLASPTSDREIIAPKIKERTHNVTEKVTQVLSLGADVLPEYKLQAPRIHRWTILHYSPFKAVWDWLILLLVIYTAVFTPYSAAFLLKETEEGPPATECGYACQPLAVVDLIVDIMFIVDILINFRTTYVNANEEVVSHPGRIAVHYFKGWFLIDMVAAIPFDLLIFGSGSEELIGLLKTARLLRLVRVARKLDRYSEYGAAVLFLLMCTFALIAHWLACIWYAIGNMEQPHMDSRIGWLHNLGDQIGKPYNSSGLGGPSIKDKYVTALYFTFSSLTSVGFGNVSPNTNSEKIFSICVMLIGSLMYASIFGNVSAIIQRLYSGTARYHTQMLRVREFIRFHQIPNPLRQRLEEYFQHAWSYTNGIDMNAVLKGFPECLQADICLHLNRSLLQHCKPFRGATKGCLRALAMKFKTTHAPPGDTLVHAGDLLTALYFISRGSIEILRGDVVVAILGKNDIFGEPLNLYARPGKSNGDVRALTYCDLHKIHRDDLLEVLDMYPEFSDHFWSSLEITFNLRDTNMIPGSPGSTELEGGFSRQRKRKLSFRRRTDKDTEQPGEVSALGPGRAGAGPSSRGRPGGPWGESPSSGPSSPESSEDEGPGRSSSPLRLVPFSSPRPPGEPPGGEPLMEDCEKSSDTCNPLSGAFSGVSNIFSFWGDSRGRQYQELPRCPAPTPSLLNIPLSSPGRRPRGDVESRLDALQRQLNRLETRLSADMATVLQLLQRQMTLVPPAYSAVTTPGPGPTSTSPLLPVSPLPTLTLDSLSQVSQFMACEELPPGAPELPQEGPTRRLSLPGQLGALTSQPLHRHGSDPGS

| Structure (SMILES) | hERG current change (%, negative = inhibition) at 10uM |
| --- | --- |
| O=C(CN1CCN(c2ncc(C(F)(F)F)cc2Cl)CC1)N1CCN(c2ncc(C(F)(F)F)cc2Cl)CC1 | 11.7% |
| CCN(CC(=O)Nc1ccc(NC(C)=O)cc1)C(=O)c1cc(-c2ccccc2)nn1-c1ccccc1 | 8.43% |
| C=CCSc1nc2c(c(-c3ccsc3)c1C#N)CN(C)CC2 | -65.2% |
| CCN(CC)CC(O)Cn1c2ccccc2c2ccccc21 (stereo not drawn) | -16% |
| CCOc1cc(/C=N/NC(=O)CN2CCOCC2)ccc1OCc1ccccc1 | -9.58% |
| O=C1C2(c3ccccc3)CN(CCCO)CC1(c1ccccc1)CN(CCCO)C2 | -50.4% |
| Cc1ccn2c(=O)c(NC(=O)c3ccc(Br)o3)c(C)nc2c1 | 8.18% |
| N#C/C(=C/c1ccccc1[N+](=O)[O-])c1nc(C2CC2)cs1 | -12.3% |
| CC(C)Oc1ccc(S(=O)(=O)N2CCCCC2)cc1NC(=O)C1CSC2(C)CCC(=O)N12 (stereo not drawn) | -20.9% |
| CCCC12CN3CC(C)(CN(C1)C3c1ccco1)C2=O (stereo not drawn) | -4.64% |
| O=C(c1ccccc1)c1ccc(OCC(O)CN2CCN(S(=O)(=O)N3CCCCC3)CC2)cc1 (stereo not drawn) | -73.5% |
| Cc1cnn(-c2cc(N/N=C/c3ccc(F)cc3)ncn2)c1 | 5.69% |
| CCOC(=O)C(CCCOc1ccccc1)C(=O)OCC | -14.3% |
| CC(C)(C)c1cc(C(F)(F)F)c(C#N)c(=O)[nH]1 | 25% |
| Cc1cc(=O)oc2cc(OCCCN3C(=O)c4ccccc4C3=O)ccc12 | 10.4% |
| CS(=O)(=O)N1CCN(C(=O)c2csc3ccccc23)CC1 | 2.35% |
| CC1(C)Cc2c(C#N)c(NCCO)nc(-c3ccco3)c2CO1 | -4.23% |
| Cc1cc(S(=O)(=O)NCc2cccnc2)ccc1F | -3.24% |
| CC(=O)N1CCCC(N2CCN(c3cccc(C(F)(F)F)c3)CC2)C1 (stereo not drawn) | -3.73% |
| O=C(O)c1cc(S(=O)(=O)NCc2ccco2)c(Cl)cc1Cl | 14.9% |
| O=C(Cc1ccc(Cl)cc1)Nc1ccc(SC(F)F)cc1 | -1.83% |
| O=c1c2[nH]c3ccccc3c2ncn1Cc1ccccn1 | -0.569% |
| OCCC1CN(Cc2cccn2-c2ncccn2)CCN1Cc1ccccc1 (stereo not drawn) | -64.2% |
| COc1ccc(/C=N/OCC(=O)N2CC3(C)CC2CC(C)(C)C3)cc1 (stereo not drawn) | -56% |

| Structure (SMILES) | hERG current change (%, negative = inhibition) at 10uM |
| --- | --- |
| COc1ccc(NC2CC(=O)NC2=O)cc1 (stereo not drawn) | 5.24% |
| O=C(CCCCCNC(=O)c1ccccc1)N/N=C/c1ccccc1 | -9.98% |
| CCOc1ccc(S(=O)(=O)Nc2ccc(C(=O)N3CC(C)OC(C)C3)cc2)cc1 (stereo not drawn) | 0.557% |
| CC(=O)c1c(C)[nH]c(C(=O)OCc2nc3ccsc3c(=O)[nH]2)c1C | -13.6% |
| COc1ccc(N2CC(C(=O)N3CCN(C)CC3)CC2=O)cc1 (stereo not drawn) | 15.4% |
| COc1ccccc1NC(=O)c1cc(C(=O)Nc2ccccc2OC)cc([N+](=O)[O-])c1 | 21.1% |
| O=C(c1cccc([N+](=O)[O-])c1)N1CCN(S(=O)(=O)/C=C/c2ccccc2)CC1 | -64.3% |
| CCCN(Cc1nnc(-c2ccccc2Cl)o1)C(=O)c1cc([N+](=O)[O-])cc([N+](=O)[O-])c1 | -55.1% |
| COc1ccc(/C=N/NC(=O)C(C)N(c2ccc(OC)cc2)S(C)(=O)=O)cc1 (stereo not drawn) | -8.54% |
| CC1CCCCN1Cc1c(O)ccc2c(=O)c(-c3ccccc3)coc12 (stereo not drawn) | -38.2% |
| COc1cc2nc(CN(CCC(C)C)Cc3nc4cc(OC)c(OC)cc4c(=O)[nH]3)[nH]c(=O)c2cc1OC | -2.68% |
| COc1ccc(CCN2CC(C(=O)O)CC2=O)cc1OC (stereo not drawn) | 0.984% |
| O=C(NCc1ccco1)/C(=C\C=C\c1ccccc1)NC(=O)c1ccccc1Br | -70.5% |
| COc1ccc(-c2nc(CN3CCN(Cc4cccc(F)c4)CC3)c(C)o2)cc1 | -46.6% |
| Cc1cc(C)cc(OCc2ccc(C(=O)NN)o2)c1 | 14.2% |
| O=C(C1CCN(S(=O)(=O)c2ccc(Br)s2)CC1)N1CCN(c2ccccc2)CC1 | -10.5% |
| Cc1cc(Nc2ccc(Br)cc2)nc(-c2ccccc2O)n1 | 19.9% |
| COC(=O)C1=C(C(=O)OC)[C@@H]2N(C)c3ccc(OC)cc3[C@@]23C[C@@H](C(=O)OC)N(C(=O)COCc2ccccc2)C3=N1 | -55% |
| CCOC(=O)N1CCN(Cc2cn[nH]c2-c2cccc3ccccc23)CC1 | -4.57% |
| COc1ccc2cc3cc(C(=O)NCCCN4CCOCC4)oc3nc2c1 | -5.55% |
| NC(=O)CC(NC(=O)Cc1ccc(Br)cc1)c1ccc(N2CCc3ccccc3C2)c([N+](=O)[O-])c1 (stereo not drawn) | -2.08% |
| COc1ccc(-c2ccc(CNCc3ccccn3)o2)cc1Cl.Cl | -7.77% |
| COc1ccc(CN2CCCN(C)CC2)c(OC)c1C | 11.1% |
| CC(C)c1ccc(NC(=O)C2C3C=CC4(O3)C2C(=O)N(CCCN2CCOCC2)C4C(=O)NC2CCCCC2)cc1 (stereo not drawn) | 19.9% |

| Structure (SMILES) | hERG current change (%, negative = inhibition) at 10uM |
| --- | --- |
| CCCOc1ccc(C(=O)OCCN(CC)CC)cc1N.Cl | -51.9% |
| COc1ccccc1NC(=O)CCN1C(=O)C2CC=C(Cl)CC2C1=O (stereo not drawn) | -2.46% |
| Cc1ccc(Cn2c(=N)c(S(=O)(=O)c3ccc(C)cc3)cc3c(=O)n4ccccc4nc32)cc1 | 17.7% |
| CCO[C@@H]1OC(C(=O)N2CCN(Cc3ccc4c(c3)OCO4)CC2)=C[C@H](c2cn(C(C)=O)c3ccccc23)[C@H]1CCCO | -39.7% |
| COc1cc(OC)cc(C(=O)N2CCN(c3ccccc3F)CC2)c1 | -11.6% |
| CN(CCCCOc1ccc(F)cc1)Cc1ccccc1.O=C(O)C(=O)O | -54.7% |
| Fc1ccccc1C(c1nnnn1Cc1ccc2c(c1)OCO2)N1CCN(Cc2ccccc2)CC1 (stereo not drawn) | -55.3% |
| O=C(CSc1nnc(-c2cccnc2)n1-c1ccccc1)NCc1ccc2c(c1)OCO2 | -69% |
| COc1ccc(S(=O)(=O)N2CCN(Cc3ccccc3)CC2)cc1 | -19.5% |
| O=C(CN1CCN(Cc2ccc(F)cc2Cl)C1=O)NCCCN1CCOCC1 | -2.72% |
| CN1CCN(c2nc(Nc3cccc(C(F)(F)F)c3)nc(N3CCOCC3)n2)CC1 | -60% |
| CC(=O)OC1c2c(ccc3ccc(=O)oc23)OC(C)(C)C1OC(=O)CC(C)C (stereo not drawn) | -30.4% |
| COc1cccc(CN(C)CC2CCCN(CCc3ccccc3C)C2)c1 (stereo not drawn) | -109% |
| Cl.Fc1ccc(Nc2nc(N3CCOCC3)nc(N3CCOCC3)n2)cc1 | 4.26% |
| COC(=O)C1=C(C(=O)OC)[C@@H]2N(C)c3ccc(OC)cc3[C@@]23C[C@@H](C(=O)OC)N(C(=O)C2CCC2)C3=N1 | -50% |
| COc1cc2c(cc1OC)CN(c1ccc(F)cc1[N+](=O)[O-])CC2 | -27.9% |
| Cc1nnc(C)n1N | 12.1% |
| CN1CCN(c2cn[nH]c(=O)c2Cl)CC1 | 15.4% |
| COc1cc(CNC2CCCC2)cc(Br)c1OCC(=O)Nc1ccccc1C | -1.01% |
| C/C(CC(=O)NCc1ccc(Cl)cc1)=N\NC(=O)COc1ccc(C)cc1Br | -33.1% |
| CCN(CC)CCNCC(=O)Nc1ccc(Oc2ccccc2)cc1 | -70.5% |
| Cc1nc2c(cc1C(=O)N/N=C/c1ccc([N+](=O)[O-])cc1)c(=O)n(C)c(=O)n2C | -12% |
| O=C(O)CCn1cc(/C=C2\NC(=S)N(c3ccccc3)C2=O)c(-c2ccc(Br)cc2)n1 | 30.1% |
| COc1ccc(OCC(O)CN2CCCCCC2)cc1 (stereo not drawn) | 9.18% |

| Structure (SMILES) | hERG current change (%, negative = inhibition) at 10uM |
| --- | --- |
| Cc1ccc2nc3c(cc(C#N)c(=O)n3-c3nccs3)c(=O)n2c1 | 2.51% |
| CCCN(CC(=O)Nc1ccccc1C)C(=O)c1ccc(C)c(S(=O)(=O)N2CCCCC2)c1 | -11.3% |
| CCN(CC)CCCN=Cc1c(O)n(CCc2ccc(F)cc2)c(=O)[nH]c1=O | -56.1% |
| C=CCNC(=O)Nc1cc(Cl)ccc1OC | 7.65% |
| Cc1ccccc1S(=O)(=O)NCc1cccnc1 | 5.17% |
| O=S(=O)(NCc1ccccn1)c1ccc2c(c1)OCCO2 | 10.5% |
| O=C(c1ccc(F)cc1)N1CCN(c2ccc([N+](=O)[O-])cc2-n2cccc2)CC1 | -65% |
| Cc1ccc(C)c(CN2CCC(CNC(=O)Nc3cccc(Cl)c3C)CC2)c1 | -43.1% |
| Cc1onc(-c2ccccc2)c1C(=O)Nc1sc2c(c1C#N)CCC2 | 1.63% |
| CN(C)CCN(C(=O)c1ccc(S(=O)(=O)N(C)c2ccccc2)cc1)c1nc2cc3c(cc2s1)OCCO3.Cl | -1.95% |
| COc1ccc(/C=N\NC(=O)c2ccccc2Br)cc1COc1c(F)c(F)cc(F)c1F | -0.654% |
| COc1cc(O)c(C(CCN2CCCC(C)C2)c2ccc(N(C)C)cc2)c(OC)c1 (stereo not drawn) | -29.5% |
| COc1ccc2oc(C(=O)NCc3cc(OC)c(OC)cc3OC)c(C)c2c1 | 0.174% |
| COCc1c(C(=O)N2CCN(c3ccc(C(F)(F)F)cn3)CC2)oc2ccccc12 | -23.7% |
| Cc1ccc(NC(=O)C2=COCCO2)cc1S(=O)(=O)N1CCOCC1 | -0.0399% |
| Cc1ccc(N(CC(O)CN2CCOCC2)S(=O)(=O)c2ccc3ccccc3c2)cc1 (stereo not drawn) | -67.4% |
| Cc1ccc(-c2ccc(/C=C3\SC(N4CCOCC4)=NC3=O)o2)cc1 | -64.8% |
| COCCN1CCN(C(=O)C2CCC(=O)N(Cc3ccccc3OC)C2)CC1 (stereo not drawn) | 8.85% |
| O=C(CSc1ccc(-c2cccnc2)nn1)N1CCCCCC1 | 23.2% |
| CCN1CCN(Cc2ccc(NC(=O)Nc3ccccc3Cl)cc2)CC1 | -22.8% |
| CS(=O)(=O)Nc1cccc(C2=NN(S(=O)(=O)c3ccccc3)C(c3ccco3)C2)c1 (stereo not drawn) | -29.9% |
| COc1cc(C(C)=O)ccc1OC(=O)C(C)N1C(=O)c2ccccc2C1=O (stereo not drawn) | -13% |
| COC(=O)N1N=C(c2ccc(Br)cc2)CC1(O)C(F)(F)F (stereo not drawn) | -1.71% |
| N#C/C(=C/c1ccc(Br)s1)C(=O)NCCc1c[nH]c2ccccc12 | 18.8% |

From publication PMC4336329 (PLoS ONE, 2015)
